Laboratory results from PubChem BioAssay (EPA / NIEHS).
Records with an inconclusive call do not appear. Active and inactive are the calls of the source. Rule for the calls: active = hit-call score of the fitted dose curve at least 0.9, where 1 is the maximum; inconclusive = response in the unintended direction; inactive = score below 0.9.

Assays:
[1] = TOX21_p53_BLA_p2_viability: Viability Assessment in the Tox21 HCT-116 p53 Agonism Beta-lactamase Assay, Phase 2 (AID 2283591);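 note: compound exposure lasted 16 h at 37 °C; actives lower the ATP signal meaning cytotoxicity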
In short: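 HCT116 p53-bla cells, 4000/well, dosed after 5 h plating (217-fold dilution of DMSO stocks) and incubated 16 h at 37C. Viability taken as cellular ATP by CellTiter-Glo luminescence after 30 min RT; signal loss marks cytotoxicity.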

[2] = biological target: Cellular tumor antigen p53 (Homo sapiens) (UniProt P04637); experiment: TOX21_p53_BLA_p2_ratio: Tox21 HCT-116 p53 Agonism Beta-lactamase Assay, Ratio, Phase 2 (AID 2283592)
In short: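 HCT116 cells carrying a p53-responsive beta-lactamase reporter were plated, incubated 5 h at 37C, then dosed with compounds in DMSO (217-fold dilution) for 16 h. CCF4-AM substrate was added for 2 h at room temperature; the 460/530 nm emission ratio gave gain-of-signal activity relative to DMSO.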

[3] = TOX21_p53_BLA_p3_viability: Viability Assessment in the Tox21 HCT-116 p53 Agonism Beta-lactamase Assay, Phase 3 (AID 2283593);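 note: cells exposed to compound for 16 h before reading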
In short: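 HCT116 cells, 4000/well, dosed 5 h after plating by pin transfer (217-fold dilution from DMSO stock) and incubated 16 h at 37C, 5% CO2. Viability read as ATP luminescence with CellTiter-Glo after 30 min at room temperature.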

[4] = TOX21_p53_BLA_p4_viability: Viability Assessment in the Tox21 HCT-116 p53 Agonism Beta-lactamase Assay, Phase 4 (AID 2283597);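 note: hits lower the luminescence signal meaning cytotoxicity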
In short: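 HCT116 p53-bla cells (4000/well) rested 5 h at 37C, then received compounds in DMSO (217-fold dilution) for 16 h at 37C, 5% CO2. CellTiter-Glo was added after the CCF4-AM read, and luminescence was read after 30 min at room temperature.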

[5] = biological target: Cellular tumor antigen p53 (Homo sapiens) (UniProt P04637); experiment: TOX21_p53_BLA_p5_ratio: Tox21 HCT-116 p53 Agonism Beta-lactamase Assay, Ratio, Phase 5 (AID 2283599)
In short: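 HCT-116 p53-bla cells (4000/well) plated 5 h, dosed with compound (217-fold DMSO dilution) for 16 h at 37 C; CCF4-AM substrate 2 h at room temperature. Activity is the 460/530 nm emission ratio (405 nm excitation), fitted in gain-of-signal direction versus DMSO.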

[6] = TOX21_p53_BLA_p5_viability: Viability Assessment in the Tox21 HCT-116 p53 Agonism Beta-lactamase Assay, Phase 5 (AID 2283600)
In short: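 Cells were plated at 4000/well, rested 5 h at 37C, then given compounds in DMSO (217-fold dilution) for 16 h at 37C, 5% CO2. Following the CCF4-AM beta-lactamase read, CellTiter-Glo was added and luminescence was read after 30 min at room temperature.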

[7] = biological target: Cellular tumor antigen p53 (Homo sapiens) (UniProt P04637); experiment: TOX21_p53_BLA_p4_ratio: Tox21 HCT-116 p53 Agonism Beta-lactamase Assay, Ratio, Phase 4 (AID 2283601)
In short: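 HCT-116 p53 beta-lactamase reporter cells (4000/well) preincubated 5 h, then compound (217-fold dilution of DMSO stock) for 16 h at 37C. CCF4-AM substrate added 2 h at room temperature; 460/530 nm emission ratio fitted upward versus DMSO.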

Cellular tumor antigen p53 (Homo sapiens), sequence (P04637 whole entry, looked up): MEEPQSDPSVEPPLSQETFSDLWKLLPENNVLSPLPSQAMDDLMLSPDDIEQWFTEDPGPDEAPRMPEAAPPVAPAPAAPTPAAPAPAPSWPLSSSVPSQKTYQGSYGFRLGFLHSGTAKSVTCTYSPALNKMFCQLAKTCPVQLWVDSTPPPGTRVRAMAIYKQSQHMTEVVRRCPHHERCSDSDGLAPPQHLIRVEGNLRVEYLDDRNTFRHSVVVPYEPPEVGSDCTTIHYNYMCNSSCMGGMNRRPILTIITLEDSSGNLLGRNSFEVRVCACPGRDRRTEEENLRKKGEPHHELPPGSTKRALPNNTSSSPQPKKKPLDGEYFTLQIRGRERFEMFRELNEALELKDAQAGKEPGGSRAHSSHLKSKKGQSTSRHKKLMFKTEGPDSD

SMILES | outcome [1] | outcome [2] | outcome [3] | outcome [4] | outcome [5] | outcome [6] | AC50 [4] | outcome [7]
CC1(C)C(=O)C(C)(C)C1=O | inactive | inactive | inactive | inactive | inactive | inactive | – | –
CC[N+]1(CC)CCC(=C(c2ccccc2)c2ccccc2)C1C (centres undefined) | inactive | inactive | inactive | inactive | inactive | inactive | – | –
CC(C)CN(C[C@@H](OP(=O)(O)O)[C@H](Cc1ccccc1)NC(=O)O[C@H]1CCOC1)S(=O)(=O)c1ccc(N)cc1 | inactive | inactive | inactive | inactive | inactive | – | – | –
Cc1cc(N)c2cc(NC(=O)Nc3ccc4nc(C)cc(N)c4c3)ccc2n1 | inactive | inactive | inactive | – | inactive | inactive | 29.7 µM (active) | inactive
